Measurements from the supplement of paper PMC8728848.
This is one part of a sample in which the strongest signals are shown more often than they occur.

Assays:
Experiment in all cases: glycan array binding signal (z-score within array); higher = stronger binding
Details in all cases: glycan notation: IUPAC condensed, linker removed
[1] = biological target: Fuc(a1-2)Gal(b1-3)GalNAc(a1-3)[Fuc(a1-2)]Gal(b1-4)Glc
Procedure, shortened: (§1)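 The binding signal is a Z-score computed within each array and averaged over linkers. Arrays of the same protein sequence at different concentrations or buffers were also averaged together. Data originate from 3228 arrays in the Consortium for Functional Glycomics database, kept only where the protein sequence was available.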

[2] = biological target: Fuc(a1-2)Gal(b1-3)GlcNAc(b1-3)Gal(b1-4)Glc
Procedure, shortened: as §1

[3] = biological target: Fuc(a1-2)Gal(b1-3)GlcNAc(b1-3)[Gal(b1-4)GlcNAc(b1-6)]Gal(b1-4)Glc
Procedure, shortened: as §1

[4] = biological target: Fuc(a1-2)Gal(b1-4)GlcNAc(b1-3)[Fuc(a1-2)Gal(b1-4)GlcNAc(b1-6)]GalNAc
Procedure, shortened: as §1

[5] = biological target: Fuc(a1-2)Gal(b1-4)[Fuc(a1-3)]GlcNAc
Procedure, shortened: as §1

Fuc(a1-2)Gal6S(b1-4)Glc = biological target: Fuc(a1-2)Gal6S(b1-4)Glc
Procedure, shortened: as §1

[6] = biological target: Fuc(a1-2)[Gal(a1-3)]Gal(b1-3)GlcNAc
Procedure, shortened: as §1

[7] = biological target: Fuc(a1-2)[Gal(a1-3)]Gal(b1-4)GlcNAc
Procedure, shortened: as §1

[8] = biological target: Fuc(a1-2)[GalNAc(a1-3)]Gal(b1-3)GlcNAc(b1-2)Man(a1-3)[Fuc(a1-2)[GalNAc(a1-3)]Gal(b1-3)GlcNAc(b1-2)Man(a1-6)]Man(b1-4)GlcNAc(b1-4)GlcNAc
Procedure, shortened: as §1

[9] = biological target: Fuc(a1-2)[GalNAc(a1-3)]Gal(b1-4)GlcNAc(b1-2)Man
Procedure, shortened: as §1

Gal(a1-3)Gal(b1-3)GlcNAc = biological target: Gal(a1-3)Gal(b1-3)GlcNAc
Procedure, shortened: as §1

[10] = biological target: Gal(a1-3)Gal(b1-3)GlcNAc(b1-2)Man
Procedure, shortened: as §1

[11] = biological target: Gal(a1-3)Gal(b1-4)GlcNAc(b1-2)Man(a1-3)[Gal(a1-3)Gal(b1-4)GlcNAc(b1-2)Man(a1-6)]Man(b1-4)GlcNAc(b1-4)GlcNAc
Procedure, shortened: as §1

[12] = biological target: Gal(b1-3)GlcNAc(b1-3)Gal(b1-3)GlcNAc
Procedure, shortened: as §1

[13] = biological target: Gal(b1-3)[Fuc(a1-4)]GlcNAc(b1-2)Man
Procedure, shortened: as §1

[14] = biological target: Gal(b1-3)[Fuc(a1-4)]GlcNAc(b1-2)Man(a1-3)[Gal(b1-3)[Fuc(a1-4)]GlcNAc(b1-2)Man(a1-6)]Man(b1-4)GlcNAc(b1-4)[Fuc(a1-6)]GlcNAc
Procedure, shortened: as §1

[15] = biological target: Gal(b1-3)[Fuc(a1-4)]GlcNAc(b1-3)Gal(b1-3)[Fuc(a1-4)]GlcNAc
Procedure, shortened: as §1

[16] = biological target: Gal(b1-3)[Neu5Ac(a2-6)]GalNAc
Procedure, shortened: as §1

[17] = biological target: Gal(b1-4)GlcNAc(b1-2)Man(a1-3)[Gal(b1-4)GlcNAc(b1-2)Man(a1-6)]Man(b1-4)GlcNAc(b1-4)GlcNAc
Procedure, shortened: as §1

[18] = biological target: Gal(b1-4)GlcNAc(b1-2)Man(a1-3)[GlcNAc(b1-4)][Gal(b1-4)GlcNAc(b1-2)Man(a1-6)]Man(b1-4)GlcNAc(b1-4)GlcNAc
Procedure, shortened: as §1

[19] = biological target: Gal(b1-4)GlcNAc(b1-2)[Gal(b1-4)GlcNAc(b1-4)]Man(a1-3)[Gal(b1-4)GlcNAc(b1-2)[Gal(b1-4)GlcNAc(b1-6)]Man(a1-6)]Man(b1-4)GlcNAc(b1-4)GlcNAc
Procedure, shortened: as §1

[20] = biological target: Gal(b1-4)GlcNAc(b1-2)[Gal(b1-4)GlcNAc(b1-4)]Man(a1-3)[GlcNAc(b1-4)][Gal(b1-4)GlcNAc(b1-2)Man(a1-6)]Man(b1-4)GlcNAc(b1-4)GlcNAc
Procedure, shortened: as §1

[21] = biological target: Gal(b1-4)GlcNAc(b1-3)Gal(b1-3)GlcNAc
Procedure, shortened: as §1

[22] = biological target: Gal(b1-4)GlcNAc(b1-3)Gal(b1-4)GlcNAc(b1-3)Gal(b1-4)GlcNAc(b1-3)Gal(b1-4)GlcNAc(b1-2)[Gal(b1-4)GlcNAc(b1-3)Gal(b1-4)GlcNAc(b1-3)Gal(b1-4)GlcNAc(b1-3)Gal(b1-4)GlcNAc(b1-6)]Man(a1-6)[Gal(b1-4)GlcNAc(b1-3)Gal(b1-4)GlcNAc(b1-3)Gal(b1-4)GlcNAc(b1-3)Gal(b1-4)GlcNAc(b1-2)Man(a1-3)]Man(b1-4)GlcNAc(b1-4)[Fuc(a1-6)]GlcNAc
Procedure, shortened: as §1

[23] = biological target: Gal(b1-4)GlcNAc(b1-6)GalNAc
Procedure, shortened: as §1

[24] = biological target: Gal(b1-4)GlcNAc(b1-6)[Gal(b1-4)GlcNAc(b1-3)]GalNAc
Procedure, shortened: as §1

[25] = biological target: Gal3S(b1-3)[Fuc(a1-4)]GlcNAc
Procedure, shortened: as §1

Gal3S(b1-4)Glc6S = biological target: Gal3S(b1-4)Glc6S
Procedure, shortened: as §1

Gal6S(b1-3)GlcNAc6S = biological target: Gal6S(b1-3)GlcNAc6S
Procedure, shortened: as §1

[26] = biological target: GalNAc(b1-3)Gal(a1-6)Gal(b1-4)Glc
Procedure, shortened: as §1

B1: EULS2 M1 (Oryza sativa) (protein)
chain: MVYCRANPNYAMTARNGAVVLAPANPKDEYQHWIKDMRWSTSIKDEEGYPAFALVNKATGQAIKHSLGQSHPVRLVPYNPEVMDESVLWTESRDVGNGFRCIRMVNNIYLNFDAFHGDKYHGGVRDGTDIVLWKLCEGDNQRWKIQPYYILEQKLISEEDLNSAVDHHHHHH
[1]
  glycan array binding signal (z-score): -0.333
[2]
  glycan array binding signal (z-score): -0.208
[3]
  glycan array binding signal (z-score): -0.34
[4]
  glycan array binding signal (z-score): -0.457
[5]
  glycan array binding signal (z-score): -0.363
Fuc(a1-2)Gal6S(b1-4)Glc
  glycan array binding signal (z-score): -1.48
[6]
  glycan array binding signal (z-score): 0.694
[7]
  glycan array binding signal (z-score): -0.349
[8]
  glycan array binding signal (z-score): 3.99
[9]
  glycan array binding signal (z-score): -1
Gal(a1-3)Gal(b1-3)GlcNAc
  glycan array binding signal (z-score): 3.45
[10]
  glycan array binding signal (z-score): -0.609
[11]
  glycan array binding signal (z-score): 0.844
[12]
  glycan array binding signal (z-score): -0.334
[13]
  glycan array binding signal (z-score): 1.75
[14]
  glycan array binding signal (z-score): 1.19
[15]
  glycan array binding signal (z-score): 3.42
[16]
  glycan array binding signal (z-score): 1.39
[17]
  glycan array binding signal (z-score): -0.312
[18]
  glycan array binding signal (z-score): 1.31
[19]
  glycan array binding signal (z-score): -0.584
[20]
  glycan array binding signal (z-score): 0.188
[21]
  glycan array binding signal (z-score): -0.203
[22]
  glycan array binding signal (z-score): 0.636
[23]
  glycan array binding signal (z-score): 0.271
[24]
  glycan array binding signal (z-score): -0.195
[25]
  glycan array binding signal (z-score): -0.905
Gal3S(b1-4)Glc6S
  glycan array binding signal (z-score): 2.56
Gal6S(b1-3)GlcNAc6S
  glycan array binding signal (z-score): 10.9
[26]
  glycan array binding signal (z-score): 2.84
